The values that follow come from PubChem BioAssay AID602141 (Sanford-Burnham Center for Chemical Genomics, 2011).

Screen size: about 360,000 compounds; about 1,300 (0.36%) were called active. This excerpt belongs to a sample that is enriched for actives. Unmarked numbers belong to inactive results.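 How the source made its calls: active means corrected activity change at or below -50% at 5 µM; inactive means the rest.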

The test is described as follows: KKLEB cell viability reduction – uHTS, fluorescence assay plates, cytotoxicity control for CF NF-kB inhibitor project, primary screen (AID 602141). The conditions noted are these: KKLEB CF airway cells viability, ATPlite luminescence, overnight, at 5 µM, active compounds read low. (In ATP-based viability assays light output follows the ATP content of the culture.)
For the compound `O=C(CSC1c2ccccc2-c2ccccc21)N/N=C/c1ccccc1`, the activity change (cytotoxicity) was 11.7%.

As for `Cc1c(Oc2cc(NN3CCCCC3)c([N+](=O)[O-])cc2[N+](=O)[O-])cccc1[N+](=O)[O-]`, the activity change (cytotoxicity) is -5.7%.

`CCc1nc2ccccc2c(=O)n1-c1cccc(OC)c1`: the activity change (cytotoxicity) is -1.5%.

Turning to `CC1=C(C(=O)Nc2ccccc2)S(=O)(=O)CCO1`, the activity change (cytotoxicity) is -6%.

Take `CC(Cc1ccccc1)NCCC(c1ccccc1)c1ccccc1` (stereo not given): the activity change (cytotoxicity) was -16.7%.

On to `CCCCCCCCCCCCn1ccc(=N)cc1`, for which the activity change (cytotoxicity) was -61.1% (active).

On to `CSCCC(c1nnnn1C(C)(C)C)N1CCC(n2c(=O)[nH]c3ccccc32)CC1` (stereo not given), for which the activity change (cytotoxicity) is -1.4% [cells stimulated with P. aeruginosa culture filtrate].

With `Cc1nn(Cc2ccccc2Cl)c(Cl)c1C(=O)OC(C(=O)NC(N)=O)C(C)C` (stereo not given), the activity change (cytotoxicity) is -1.6%.

Regarding `CC12CCC(O)CC1CCC1C2CCC2(C)C(C(=O)CC(O)C(F)(F)F)CCC12` (stereo not given), the activity change (cytotoxicity) was 3.6% [cells stimulated with P. aeruginosa culture filtrate].

Turning to `CCc1cccc2c(C#N)cn(CC(=O)N3CCOCC3)c12`, the activity change (cytotoxicity) was 3.2%.

Take `COC(=O)C1=C(c2ccc(Cl)c(C(F)(F)F)c2)C[C@@H]2CC[C@H]1N2C(=O)NC(C)C`: the activity change (cytotoxicity) was -0.4% [cells stimulated with P. aeruginosa culture filtrate].

Regarding `Cc1ccc2c(c1)C1CN(C)CCC1N2C(=O)Cn1nnc(-c2ccccc2F)n1` (stereo not given), the activity change (cytotoxicity) was 2%.

Take `Cc1ccc(C(C)C)c(OCC(=O)N2CCN(CC(=O)N3CCOCC3)CC2)c1`: the activity change (cytotoxicity) is -1.3% [cells stimulated with P. aeruginosa culture filtrate].

Consider `CC(=O)NCC1=C(c2ccc3ccccc3c2)C[C@@H]2CC[C@H]1N2Cc1ccco1`, for which the activity change (cytotoxicity) was -7.6%.

For the compound `O=c1[nH]c(CN2CC=C(c3ccccc3)CC2)nc2scc(-c3cccs3)c12`, the activity change (cytotoxicity) was 0.9%.

Take `CC(=O)OC1C2(CC3N4C(=O)C5(CO)SSC4(CC31O)C(=O)N5C)OC(C)C(C)(C)C2=O` (stereo not given): the activity change (cytotoxicity) was -95% [cells stimulated with P. aeruginosa culture filtrate] (active).

For the compound `COC1C(O)C(C)OC(OC2CCC3(C=O)C(CCC4C3CCC3(C)C(C5=CC(=O)OC5)CCC43O)C2)C1O` (stereo not given), the activity change (cytotoxicity) was -58.4% [cells stimulated with P. aeruginosa culture filtrate] (active).

As to `Cc1ccc(CN2CCCC(C(=O)c3ccc4c(c3)OCO4)C2)cc1C` (stereo not given), the activity change (cytotoxicity) was -12.8%.

`COc1ccc(NC(=O)c2cn(CCC#N)nc2-c2ccc([N+](=O)[O-])cc2)cc1`: the activity change (cytotoxicity) was -13.1%.

With `COCCNC(=O)CN1C2CCC1CC(O)(c1cccnc1)C2` (stereo not given), the activity change (cytotoxicity) was 1.5%.

Consider `c1ccc(C2NCc3ccccc3-n3cccc32)cc1` (stereo not given), for which the activity change (cytotoxicity) is -7.9%.

For the compound `CC1([N+](=O)[O-])COP(=O)(Nc2ccc(F)cc2)OC1` (stereo not given), the activity change (cytotoxicity) is 8.2% [cells stimulated with P. aeruginosa culture filtrate].

For the compound `C[C@]12CC[C@H](O)C[C@H]1CC[C@@H]1C2CC[C@]2(C)[C@@H](C3=CC(=O)OC3)[C@@H](O)C[C@]12O` (stereo not given in full), the activity change (cytotoxicity) is -53.3% [cells stimulated with P. aeruginosa culture filtrate] (active).

Take `CC1=C(C(=O)Nc2ccccc2)SCCO1`: the activity change (cytotoxicity) is -58.9% (active).

As to `c1cncc(CNCCc2c[nH]c3ccccc23)c1`, the activity change (cytotoxicity) is 7.7%.

Consider `O=c1[nH]c2ccccc2n1C1CCN(C(c2ccnc3ccccc23)c2nnnn2Cc2ccccc2)CC1` (stereo not given), for which the activity change (cytotoxicity) was -13.5% [cells stimulated with P. aeruginosa culture filtrate].

For the compound `CCOc1cccc(=NC2CCCCC2)c2c(C)[nH]c(C)c12`, the activity change (cytotoxicity) is 4.1%.

With `C[C@@]1([C@@H](NP(=O)(c2ccccc2)c2ccccc2)c2ccccc2)C[C@H]1CCO`, the activity change (cytotoxicity) is 15%.

For `O=c1[nH]c2ccccc2n1C1CCN(C(c2ccccc2)c2nnnn2Cc2ccccc2)CC1` (stereo not given), the activity change (cytotoxicity) was -106% [cells stimulated with P. aeruginosa culture filtrate] (active).

Regarding `CCC(C)n1c(O)c(/C=N/Nc2nc3c(c(=O)n(C)c(=O)n3C)n2C)c(=O)[nH]c1=S` (stereo not given), the activity change (cytotoxicity) is -14.1%.
